JMJD2A Tudor: JMJD2A Tudor domain (human) inhibition. O75164. AlphaScreen JMJD2A-Tudor / H3K4me3 peptide binding. Potency, µM (highest dose often 114 µM), inactives show top-dose activity change, negative = inhibition, most hits filed as inhibitors. 390,000 tested, 4.4% active. AID 504339; further: on the % scale 0 is the no-effect control and ±100 the full control effect; nearly all actives have a fitted effect of over 50% in size
G9a inh: G9a (human) methyltransferase inhibition; Q96KQ7; G9a H3K9 monomethylation, AlphaScreen, 2 h; Potency, µM (highest dose often 102 µM), without a hit: at the top dose activity, negative = inhibition, usual class: inhibitors; 350,000 tested, 8.8% active; further: on the % scale 0 is the no-effect control and ±100 the full control effect; nearly all actives have a fitted effect of over 75% in size
Target sequence (Q96KQ7 913-1193 limits assumed): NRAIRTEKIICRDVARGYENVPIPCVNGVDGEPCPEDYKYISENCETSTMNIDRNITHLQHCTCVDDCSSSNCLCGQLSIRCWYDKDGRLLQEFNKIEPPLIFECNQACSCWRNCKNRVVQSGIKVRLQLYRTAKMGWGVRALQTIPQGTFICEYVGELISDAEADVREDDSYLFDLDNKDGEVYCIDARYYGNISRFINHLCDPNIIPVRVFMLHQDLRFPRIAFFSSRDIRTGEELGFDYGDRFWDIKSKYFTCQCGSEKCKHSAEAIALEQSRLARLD
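AlphaScreen read-out: biotin-H3K9 peptide (500 nM) methylation by 20 nM enzyme with 20 uM SAM, 2 h at room temperature after 15 min compound preincubation; anti-monomethyl H3K9 antibody plus donor/acceptor beads, 10 min dark.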
GLS inh: inhibitors of human glutaminase (GLS); O94925; GLS enzymatic activity, qHTS titration; Potency, µM (top dose mostly 45.5 µM), for inactives: at the top dose activity change, negative = inhibition, actives largely listed as inhibitors; 410,000 tested, 0.21% active; further: on the % scale 0 is the no-effect control and ±100 the full control effect
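Read-out is an Amplex red fluorescence increase coupled through glutamate oxidase and HRP, measured before and after 30 min room-temperature incubation. hKGA is in 45 mM KH2PO4 (pH 8.2) with 0.02% Tween-20; glutamine added as 1mM solution.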
HP1b chromo inh: blocks HP1-beta chromodomain binding to methylated histone tails; Potency, µM (titrated, usually from 114 µM), for inactives: top-dose activity change, negative = inhibition, usual class: inhibitors; AlphaScreen HP1-beta / biotin-H3K9me3 peptide binding; 390,000 tested, 0.56% active; P83916; further: nearly all actives have a fitted effect of over 70% in size
Target sequence (P83916 whole entry, looked up): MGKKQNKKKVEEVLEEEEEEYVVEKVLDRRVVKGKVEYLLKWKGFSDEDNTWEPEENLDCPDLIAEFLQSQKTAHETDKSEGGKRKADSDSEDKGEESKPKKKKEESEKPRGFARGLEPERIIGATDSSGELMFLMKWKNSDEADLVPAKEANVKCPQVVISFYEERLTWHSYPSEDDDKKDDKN
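AlphaScreen: HP1-beta (50 nM) preformed 30 min with biotin-H3(1-18)K9me3 peptide (50 nM) in PBS pH 7.4, 0.01% Tween-20. Compound added for 30 min at RT, then streptavidin donor/nickel chelate acceptor beads (10 ug/mL) for 30 min.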
BAZ2B block: BAZ2B (human) inhibition | AID 504333 | 360,000 tested, 4.4% active | AlphaScreen BAZ2B-H3K14Ac peptide displacement | Potency, µM (series often up to 114 µM), for the others: at the highest dose activity change, negative = inhibition, usual class: inhibitors | Q9UIF8; further: on the % scale 0 is the no-effect control and ±100 the full control effect; nearly all actives have a fitted effect of over 60% in size
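Multi-concentration screen (max 110 uM) measuring displacement of acetylated histone H3 peptide from BAZ2B by AlphaScreen, using 50 nM protein, 50 nM peptide and 10 ug/mL streptavidin donor plus Ni-chelate acceptor beads.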
L3MBTL1 block: L3MBTL1 (human) inhibition. AlphaScreen L3MBTL1–H3K9me1 peptide binding. 230,000 tested, 0.66% active. Potency, µM (top dose mostly 57.1 µM), for the others: top-dose activity, negative = inhibition, usual class: inhibitors. Q9Y468. AID 485360; further: on the % scale 0 is the no-effect control and ±100 the full control effect; nearly all actives have a fitted effect of over 60% in size
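AlphaScreen proximity signal between nickel-chelate acceptor and streptavidin donor beads (final 10 ug/mL) reports binding of 50 nM L3MBTL1 to 75 nM biotin-H3 K9me1 peptide; complex incubated with compounds 30 min at room temperature; cefsulodin titration as control.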
Active calls of the source: *; [ ] = dose if it differs, or a comment. This is a sample that favours compounds with a hit; in the whole collection about 10% have one here. The call rests on the fitted dose curve; in most records, active means well fitted curve in the direction sought with a large enough effect; inconclusive means small, poorly fitted or top-dose-only effect, or another doubt; inactive means no such curve, though single readings can be large; an effect the other way counts as inactive or inconclusive. Potency means the concentration at half of the fitted maximal effect.

For CCOC(=O)c1ccc2c(c1)nc(SCC(=O)c1cc3ccccc3o1)n2CC the results were JMJD2A Tudor -19.1%, G9a inh 79.4µM*, GLS inh 2.4%, HP1b chromo inh 31.6% and BAZ2B block -3.5%.
O=S(=O)(c1ccc(=S)[nH]c1)N1CCCC1 was read as JMJD2A Tudor inconclusive, GLS inh inconclusive, HP1b chromo inh -3.5% and L3MBTL1 block 5.8%.
`O=C(Cc1cccs1)N1CCN(c2ccc(F)cc2)CC1` gave JMJD2A Tudor -1.1%, G9a inh 8.9%[59 µM], GLS inh 26.6%, HP1b chromo inh 25.5%, BAZ2B block 3.8% and L3MBTL1 block 0.6%.
CCN(CC)C(=O)c1cc([N+](=O)[O-])cc2c1-c1ccc([N+](=O)[O-])cc1C2=C(C#N)C#N was read as JMJD2A Tudor inconclusive, G9a inh 50.1µM*, GLS inh 15.7%, HP1b chromo inh 8.3%, BAZ2B block inconclusive and L3MBTL1 block -28.2%.
c1cnc2ccc3c(c2c1)COCO3 was read as JMJD2A Tudor -4.9%, GLS inh -2.1% and HP1b chromo inh 22.9%.
For CN(C)C(CNc1ncnc2sc3c(c12)CCCCC3)c1ccco1 (stereo not given) the results were JMJD2A Tudor inconclusive, G9a inh -6.6%[59 µM], GLS inh 2.3%, HP1b chromo inh -0.6% and BAZ2B block inconclusive.
For CCCCN(CCCC)S(=O)(=O)c1ccc(N2CCCC2=O)c([N+](=O)[O-])c1 the results were JMJD2A Tudor 31.6µM*, GLS inh inconclusive and HP1b chromo inh -7.5%.
For Cc1csc(NC(=O)CSc2ccc([N+](=O)[O-])cn2)n1 the results were JMJD2A Tudor -26.6%, G9a inh 50.1µM*, GLS inh 2.7%, HP1b chromo inh 31.5% and BAZ2B block -31.2%.
For CNc1nc(-c2ccccc2)c(-c2ccccc2)s1 the results were JMJD2A Tudor -10.9% and HP1b chromo inh 28.1%.
Screening O=C(CN1CCN(S(=O)(=O)c2cc(Cl)ccc2Cl)CC1)Nc1ccc2c(c1)OCCO2 returned JMJD2A Tudor -18.3%, G9a inh 20µM*, GLS inh -7.2%, HP1b chromo inh 19.5%, BAZ2B block -5.5% and L3MBTL1 block -9.4%.
Screening CC1(C)CC(=O)C2=C(C1)NC(Nc1nc3ccccc3o1)=NC2c1cccc(O)c1 (stereo not given) returned JMJD2A Tudor -28.5%[57.1 µM] and HP1b chromo inh 17.0%[57 µM].
`COc1ccc(OC)c(NC(=O)c2c(NCc3ccc(C)o3)sc3c2CCC(C)C3)c1` (stereo not given) gave JMJD2A Tudor 31.6µM*, G9a inh 11.2µM*, GLS inh -12.6%, HP1b chromo inh inconclusive and BAZ2B block inconclusive.
Screening CN1CC=C2C(C#N)=C(N)C(C#N)(C#N)C(c3ccsc3)C2C1 (stereo not given) returned JMJD2A Tudor -24.7%[11.4 µM], GLS inh -13.1%, HP1b chromo inh 43.3%, BAZ2B block -27.0% and L3MBTL1 block -0.3%.
For Cc1ccc(Nc2nc(N)nc(CN3CCN(Cc4ccc5c(c4)OCO5)CC3)n2)c(C)c1 the results were JMJD2A Tudor -32.8%[57.1 µM], G9a inh 2.6%, GLS inh -7.2%, HP1b chromo inh inconclusive, BAZ2B block 56.2µM* and L3MBTL1 block -11.4%.
For CC(=O)c1ccc(-c2cccc(-c3nc4ccccn4c3NC3CCCCC3)c2)cc1 the results were JMJD2A Tudor inconclusive, G9a inh -13.0%[2.33 µM], GLS inh 25.5%, HP1b chromo inh -13.6%, BAZ2B block 39.8µM* and L3MBTL1 block -16.5%.
`CCN1/C(=C/c2ccc3cc(C)ccc3[n+]2CC)Sc2ccccc21` gave JMJD2A Tudor -43.2%, G9a inh 7.94µM*, GLS inh -5.2%, HP1b chromo inh inconclusive, BAZ2B block 44.7µM* and L3MBTL1 block -4.7%.
For CCN1CCN(c2oc(/C=C/c3ccc(OC)c(OC)c3)nc2C#N)CC1 the results were JMJD2A Tudor 13.2%, G9a inh -7.6%[59 µM], GLS inh 9.4%, HP1b chromo inh 43.7% and BAZ2B block -15.5%.
For O=[N+]([O-])c1ccc(-c2c[nH]c(=S)[nH]2)cc1 the results were JMJD2A Tudor inconclusive, G9a inh 2µM*, GLS inh -4.5%, HP1b chromo inh inconclusive, BAZ2B block -2.4% and L3MBTL1 block inconclusive.
`O=c1[nH]n2c(=O)c3c([nH]c2c1N=Nc1cccc(C(F)(F)F)c1)CCCC3` gave JMJD2A Tudor inconclusive, G9a inh -15.9%[59 µM], GLS inh 23.2%, HP1b chromo inh -37.3%, BAZ2B block -35.6% and L3MBTL1 block -2.3%.
O=C(c1ccc(-c2cccc(Cl)c2)o1)N1CCN(c2ccc([N+](=O)[O-])cc2)CC1 was read as JMJD2A Tudor 39.8µM*, G9a inh 4.0%[59 µM], GLS inh -28.5%, HP1b chromo inh -9.1%, BAZ2B block 0.2% and L3MBTL1 block -4.0%.
COCCN(C(=O)CC1C(=O)NCCN1Cc1ccc(-c2ccccc2)cc1)C(C)C (stereo not given) was read as JMJD2A Tudor -18.5%, G9a inh 50.1µM*, GLS inh 4.0%, HP1b chromo inh 25.0%, BAZ2B block -17.2% and L3MBTL1 block -10.4%.
`O=C(Nc1nnc(-c2ccc(Br)cc2)o1)c1ccco1` gave JMJD2A Tudor inconclusive, G9a inh -22.6%, GLS inh 0.1%, HP1b chromo inh 43.9%, BAZ2B block 79.4µM* and L3MBTL1 block 15.8%.
CCN(Cc1ccccc1)c1ccc(/C=N/N=C(N)N)cc1 was read as JMJD2A Tudor 35.5µM*, G9a inh inconclusive, GLS inh 12.6%, HP1b chromo inh inconclusive, BAZ2B block inconclusive and L3MBTL1 block -11.0%.
COc1ccc(N2CCN(C(c3ccccc3)c3nnnn3C(C)C)CC2)cc1 (stereo not given) was read as JMJD2A Tudor inconclusive and HP1b chromo inh 1.8%.
Screening CC(COc1cccc2ccccc12)CN1CCN(C)CC1 (stereo not given) returned JMJD2A Tudor -18.7%, G9a inh 44.7µM*, GLS inh -6.4%, HP1b chromo inh 19.4%, BAZ2B block 3.8% and L3MBTL1 block inconclusive.
`Nc1ccc2nc(-c3cccc(-c4nc5ccc(N)cc5[nH]4)c3)[nH]c2c1` gave JMJD2A Tudor -33.9%, G9a inh 22.4µM*, GLS inh -14.2%, HP1b chromo inh -16.9%[57 µM] and BAZ2B block inconclusive.
Screening O=C1NCCN1CCN1CCC(c2cn(-c3ccc(F)cc3)c3ccc(Cl)cc23)CC1 returned GLS inh 13.3%.
